Assay outcomes as filed in PubChem BioAssay.
Most compounds without a hit are left out; they make up all but 2.2% or so of the library.
Ba/F3 V617F tox: loss of viability in JAK2V617F-driven Ba/F3 cells. Ba/F3 EpoR-JAK2V617F viability, ATP luminescence. inhibition, % at 5.6 µM. 220,000 compounds, 1.1% hits. AID 1446;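 active = inhibition above the campaign mean plus 3 SD over all tested compounds, cut at about 24% in these data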;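 note: cytokine-independent growth of Ba/F3 cells driven by EpoR plus mutant JAK2; 0% = DMSO-treated cells and 100% = JAK inhibitor I control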
KLF5 inh: inhibitors of KLF5 expression; 290,000 compounds, 0.23% hits; inhibition, % at 5 µM; DLD-1 KLF5 promoter-luciferase reporter, luminescence;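 active = inhibition above a per-plate limit of that plate's mean compound inhibition plus 3 SD, cut at about 60% in these data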;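 note: 0% = DMSO wells and 100% = LY294002 at 200 µM; higher means less KLF5 promoter-driven luciferase light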
aSyn UTR inh: MLPCN primary screen, SNCA 5' untranslated region; alpha-synuclein 5'UTR reporter, inhibitor activity; inhibition, % (tested at 7.5 µM); 300,000 compounds, 0.82% hits; AID 1813; in the data active = inhibition above about 60%;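 note: H4 neuroglioblastoma cells stably carrying SNCA 5'UTR luciferase fusion; 0% = DMSO wells and 100% = positive control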
IEC-6 tox: IEC-6 cytotoxicity, counter-screen for KLF5 inhibitors. luminescence viability. inhibition, % at 5 µM. 290,000 compounds, 0.78% hits. AID 1825; in the data active = inhibition above about 22%;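 note: 0% = plate median of test compound wells and 100% = cytotoxic reference compound wells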
APP 5UTR inh: APP translation inhibition; SH-SY5Y APP 5'UTR-luciferase reporter, luminescence; inhibition, % at 2 µM; 190,000 compounds, 0.82% hits;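 active = inhibition above a set limit, derived from the sample mean plus 3 SD, cut at about 45% in these data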
BaF3 tox: counter-screen for JAK2V617F inhibitors: parental Ba/F3 viability inhibitors. CellTiter-Glo ATP luminescence. 220,000 compounds, 1.1% hits. inhibition, % at 5.6 µM;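 active = inhibition above a per-campaign cutoff, the mean inhibition of all tested compounds plus 3 SD, cut at about 27% in these data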;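 note: 0% = DMSO wells and 100% = JAK Inhibitor I control wells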
Numbers without * were called inactive; . = not tested or not shown.

SMILES	Ba/F3 V617F tox	KLF5 inh	aSyn UTR inh	IEC-6 tox	APP 5UTR inh	BaF3 tox
CCC1=Nc2cc(C(=O)NCc3ccco3)ccc2Sc2ccccc21	30.2*	16.0	29.9	35.7*	50.3*	32.3*
O=[N+]([O-])c1cncc([N+](=O)[O-])c1Nc1cccc(O)c1	.	-17.2	-15.2	-6.3	.	.
S=C1NCCOCCOCCOCCNC(=S)N2CCOCCOCCN1CCOCCOCC2	-3.9	-38.9	5.3	-3.0	-6.5	5.5
CCOc1ccc(CCN2C(=O)C(=O)N([C@H](CCCN(C)Cc3ccccc3)CNCc3ccccc3)C[C@@H]2C(C)C)cc1	.	.	-8.1	.	.	.
Cc1[nH]c2ccccc2c1C(C[N+](=O)[O-])c1ccco1 (centres undefined)	1.9	3.5	-0.8	-2.8	14.2	6.5
O=C(Nc1ccc(F)cc1)Nc1cc(OCC(F)(F)F)cc(OCC(F)(F)F)c1	5.6	-15.6	86.0*	5.8	17.7	1.6
CCn1c(CNC(=O)c2ccccc2Br)nnc1SCC(=O)Nc1nncs1	.	-15.0	-0.8	5.3	.	.
CCOC(=O)c1sc2nc(CSc3ccccc3)nc(N3CCC(C(N)=O)CC3)c2c1C	1.9	-5.7	17.7	3.2	-9.8	4.7
CCOc1ccc2nc3cc(NCc4ccc(OC)cc4)ccc3c(N)c2c1	.	8.3	108.6*	-2.0	.	.
CC1(C)CC(=O)C(C(C2=C(O)CC(C)(C)CC2=O)c2ccc([N+](=O)[O-])cc2)C(=O)C1 (centres undefined)	-1.2	-7.1	-0.6	-8.4	6.3	3.4
O=C(Nc1ccc([N+](=O)[O-])cc1)C(=O)Nc1cccc(C(=O)O)c1	6.5	81.1*	101.6*	9.5	.	9.2
COc1cccc(-c2nc(NCc3ccccc3)c3ccccc3n2)c1O	.	-7.9	35.6	5.9	.	.
Cn1cc(/C=C/c2cc[n+](C)cc2)c2cc(F)ccc21	.	-7.9	22.7	3.5	.	.
COc1ccc(-c2cc(C(=O)Nc3cc(Br)ccc3O)no2)cc1	.	-67.5	-106.6	0.4	.	.
Oc1c(N=NC(=S)Nc2ccccc2F)c2ccccc2n1Cc1ccccc1	-0.7	1.9	71.7*	-9.8	18.2	2.1
CCC(C)Nc1nc(N)c([N+](=O)[O-])c(NC2CCCCC2)n1 (centres undefined)	.	-4.4	102.2*	9.7	.	.
O=C(NNC1=Nc2ccccc2SC1)c1ccc(Cl)cc1	-3.2	-41.8	96.2*	11.7	.	0.3
CCN(CC)c1ccc(/C=C2/SC(=O)N(C(C)C)C2=O)o1	5.0	9.6	-174.8	-0.1	92.0*	7.9
CC(C)C(C(=O)NC1CCCC1)N(CC1CCCO1)C(=O)CNS(=O)(=O)c1ccccc1 (centres undefined)	.	4.3	4.1	3.1	.	.
O=C(NCCC1CCCCN1S(=O)(=O)c1ccc(Cl)cc1)C(=O)NCc1cccnc1 (centres undefined)	.	.	16.7	.	.	.
C/C(CCC(C)C)=N\NC(=O)COc1ccccc1-c1ccccc1	-2.7	24.7	.	19.5	94.3*	1.4
O=C(Nc1ccc(Oc2ccc(NC(=O)Nc3ccc([N+](=O)[O-])cc3)cc2)cc1)Nc1ccc([N+](=O)[O-])cc1	-1.5	-13.5	90.7*	3.1	.	0.8
CS(=O)c1nc(-c2ccc(Br)cc2)cc(-c2ccccc2)c1C#N (centres undefined)	5.3	-6.4	120.1*	3.1	93.8*	-4.2
O=C(NC(Cc1ccccc1)C(=O)O)/C(=C/c1ccc(Cl)cc1)NC(=O)c1ccccc1 (centres undefined)	1.4	11.0	-18.0	-5.2	-0.6	37.4*
COc1ccc2c(c1)[nH]c1c(N3CCN(Cc4ccc5c(c4)OCO5)CC3)ncnc12	40.5*	-27.0	5.0	13.9	3.1	36.7*
SMILES	Ba/F3 V617F tox	KLF5 inh	aSyn UTR inh	IEC-6 tox	APP 5UTR inh	BaF3 tox
COc1ccc(CCN2CCCC(CN(C)C(=O)c3ccoc3)C2)cc1 (centres undefined)	.	-141.8	-108.6	5.5	.	.
COc1ccc2nc(N/C(N)=N/C(=S)Nc3cccc(C)c3)nc(C)c2c1	7.5	0.7	-2.2	-0.7	.	24.2
CCC(C)(C)NC(=O)C(c1cccc(OC)c1OC)N(CCOC)C(=O)CCC(=O)Nc1cc(C)on1 (centres undefined)	.	3.4	-14.4	4.1	.	.
O=C(O)[C@@H]1CCCC[C@@H]1C(=O)N1CCc2ccccc2C1CN1C(=O)c2ccccc2C1=O (some centres undefined)	-3.3	-28.9	67.7*	-1.3	19.9	-2.1
CCc1ccc(/C=C2\SC(=S)N(CCCC(=O)Nc3ccc(C(=O)O)cc3)C2=O)cc1	.	28.7	108.6*	10.1	.	.
C=CCn1c(O)c(N=NC(=S)Nc2cccc(C)c2)c2ccccc21	3.5	-14.2	93.6*	20.3	65.9*	6.5
CC(Oc1cccc(Cl)c1)C(=O)Nc1nc(-c2ccccn2)cs1 (centres undefined)	.	.	63.7*	.	.	.
Cn1c(Cc2ccccc2)[n+](C)c2ccccc21	66.6*	-7.6	-16.0	-1.9	13.8	68.9*
Nc1cc2c3c(cccc3c1)C(=O)N(CCN1CCCC1)C2=O	97.2*	-8.7	54.0	61.6*	.	83.4*
O=C(Oc1c(CN2CCOCC2)cc(Cl)c2cccnc12)c1ccccc1Cl	0.9	5.2	105.2*	-2.4	53.1*	6.6
COc1ccc(S(=O)(=O)Nc2cc(SCC(=O)O)c(O)c3ccccc23)cc1	.	-81.5	7.0	19.9	.	.
CCc1nn2cc(-c3ccccc3)nc2s1	-2.1	-72.4	80.2*	1.9	-152.8	4.5
CC1CN(C(=O)c2cc(S(=O)(=O)N(C)c3ccc(F)cc3)ccc2Cl)CC(C)O1 (centres undefined)	.	-9.2	-9.6	-1.5	.	.
C=CCN(C(=O)Nc1ccc(F)cc1)C1CC(=O)N(c2ccc(OC)cc2)C1=O (centres undefined)	-0.2	-10.9	.	5.5	20.8	-0.7
CC12CN(C(=O)c3ccc(Cl)cc3)C3(C#N)CC1CCC23C (centres undefined)	-0.2	-38.3	8.8	1.3	7.8	7.5
COC(=O)c1ccc(C)c(NS(=O)(=O)c2ccc(C)c([N+](=O)[O-])c2)c1	1.1	-9.9	3.2	-1.1	-15.0	1.1
Cc1cc(OCC(=O)Nc2ccncc2)cc(C)c1Cl	.	-4.2	-12.2	0.6	.	.
O=C(NCCCN1CCOCC1)c1ccc2c(=O)n(Cc3ccc(Cl)cc3)c(=S)[nH]c2c1	.	-24.7	0.5	0.9	.	.
COc1ccc(N2CC(NC(=O)c3ccc4ccccc4c3)CC2=O)cc1OC (centres undefined)	.	.	15.4	.	.	.
O=C(CN1C(=O)c2ccccc2S1(=O)=O)c1ccc(O)c(O)c1	-2.1	1.9	63.5*	-5.4	.	0.4
c1ccc(C[n+]2ccc3ccccc3c2)cc1	.	.	9.0	.	.	.
COc1ccc2cc3[n+](cc2c1OC)CCc1cc2c(cc1-3)OCO2	71.7*	3.4	-12.2	-9.6	16.8	62.8*
O=C(NNC(=O)c1ccccc1OCc1ccc(F)cc1)c1ccncc1	.	.	9.0	.	.	.
O=c1[nH][nH]cc1C=Nc1ccc(Cl)cc1Cl	3.9	-3.1	-52.8	0.2	63.9*	4.6
COc1ccc(NCc2ccc([N+](=O)[O-])s2)cc1	-2.0	-29.8	-50.1	-7.1	49.0*	4.5
CCN(CC)C1=CC(=[N+]2CCCC2)CC(C)(C)C1	73.7*	-15.0	-4.3	6.3	-1.0	63.4*
Cc1ccc(C(=O)NC(=S)N2CCCC2)cc1	.	-21.8	-18.7	5.3	.	.
COc1ccc(Nc2nc(N)c([N+](=O)[O-])c(NC3CCCCC3)n2)cc1	.	-10.3	61.8*	-10.7	.	.
COc1cccc(/C=N/NC(=O)c2ccc(-c3ccccc3)cc2)c1O	-3.3	23.0	75.8*	3.1	18.2	1.7
CCN(CC)CCNc1cc(C)nc2c1C(=O)C(=O)C=C2N1CCCCC1	6.6	-4.9	81.4*	10.6	66.8*	-6.3
